Laboratory results as given in PubChem BioAssay AID2216 (Broad Institute, 2009).
About 3,300 (1.1%) of roughly 300,000 compounds were called active. Inconclusive results (about 6%) are left out. This is one part of a sample in which actives are shown more often than they occur. Values without a mark were called inactive.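 Rule for the calls: active = more than half of the replicate wells show a fall in the fluorescence ratio signal beyond about 16% (limit read from the data, passing the limit was not always enough); inconclusive = exactly half of the replicate wells pass the set limit; inactive = fewer than half of replicates pass the limit.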

system: Ran GTPase (GTP-bound) - importin-beta complex; experiment: inhibitors of RanGTP-importin-beta interaction, primary screen, biochemical, FRET, CFP-Ran, YFP-importin-beta, homogeneous (AID 2216); conditions: cell-free CFP-Ran/YFP-importin-beta FRET ratio; hits give high values; concentration not given here;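 note: 0% = DMSO wells and 100% = Ran loaded with GDP instead of GTP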

First: CCc1noc(C)c1C(=O)NNC(=O)c1ccc(F)cc1
Second: CCCNC(=O)c1onc(CSc2ccc(F)cc2)c1C(=O)NC(C)C
The inhibition of the first is higher: 3.18% for the first, -1.02% for the second.

First: Cc1ccccc1OCC(=O)NNC(=O)c1ccc(-n2cncn2)c([N+](=O)[O-])c1
Second: COc1ccccc1OCC(=O)Nc1ccccc1C(=O)NC1CC1
The inhibition of the first is higher: 3.51% for the first, -1.85% for the second.

First: COc1ccccc1CNC(=O)CSc1nc(=O)n(Cc2ccncc2)c2c1CCC2
Second: COC(=O)CSc1nc2ccccc2c(=O)n1Cc1ccccc1
The inhibition of the first is lower: -4.86% for the first, 5.12% for the second.

Going from `O=C(Nc1ncccc1O)c1ccc(C(=O)c2ccccc2)cc1` to `O=C(NNC(=O)c1cccnc1)Nc1ccccc1`, the inhibition rises from -5% to -0.622%.

Going from `O=C(COC(=O)c1ncc(Cl)c(Cl)c1Cl)NC1CCS(=O)(=O)C1` (stereo not given) to `CS(=O)(=O)c1ccc(Cl)c(NC(=O)COC(=O)c2ncc(Cl)c(Cl)c2Cl)c1`, the inhibition falls from 1.31% to -0.161%.

First: COCc1cc(=O)n2[nH]c(C)c(-c3ccccc3)c2n1
Second: CCOC(=O)c1c(C)oc2cc(Sc3ccccc3)c(O)c(O)c12
The inhibition of the first is higher: 1.2% for the first, -4.55% for the second.

Going from `CC1Cc2cc(/C(O)=C3\C(=O)C(=O)N(CCN4CCOCC4)C3c3ccccc3F)ccc2O1` (stereo not given) to `COc1ccc(C2/C(=C(/O)c3ccc(OC(C)C)cc3)C(=O)C(=O)N2CCCN2CCOCC2)cc1` (stereo not given), the inhibition falls from 1.9% to -1.52%.

Going from `CCN(CC)CCN1C(=O)C(=O)/C(=C(/O)c2ccccc2)C1c1ccccc1F` (stereo not given) to `COc1ccc(/C(O)=C2/C(=O)C(=O)N(CCCN(C)C)C2c2ccccc2)cc1OC` (stereo not given), the inhibition rises from -0.379% to 3.13%.

Compared with `CCOc1ccc(CCNC(=O)COC(=O)c2ccc(F)c(S(=O)(=O)N3CCOCC3)c2)cc1OCC`, `CCOc1ccc(NC(=O)CN(C)C(=O)COc2cccc(CC)c2)cc1OCC` is higher in inhibition: -2.22% for the first, -1.27% for the second.

First: CCN(CC)c1ccc(NC(=O)c2ccc(=O)[nH]c2)cc1S(=O)(=O)Nc1ccc(OC)cc1
Second: CCOc1ccc(NC(=O)[C@H](C)NC(=O)C2CC(=O)N(c3ccc(OC)cc3)C2)cc1 (stereo not given in full)
The inhibition of the first is lower: -0.956% for the first, 2.72% for the second.

Compared with `CCOc1ccccc1NC(=O)c1cccnc1`, `CCOc1cc2ccccc2cc1C(=O)Nc1ccccn1` is higher in inhibition: -0.62% for the first, 3.29% for the second.

First: O=C(Nc1cc(S(=O)(=O)N2CCOCC2)ccc1OCC(F)(F)F)c1ccc(N2CCCC2=O)cc1
Second: O=C(Nc1ccc(N2CCCCC2)cc1)c1cc(S(=O)(=O)N2CCOCC2)ccc1F
The inhibition of the first is higher: 5.96% for the first, -0.386% for the second.

Going from `COCC1CCN(C(=O)c2ccc3oc(Cc4ccccc4)nc3c2)C1` (stereo not given) to `CCOC(=O)c1cc2ccccc2n1CC(=O)c1ccccc1`, the inhibition falls from 1.03% to -1.27%.

Compared with `CC(=O)Cc1nsc(NC(=O)c2ccc(Cl)cc2Cl)n1`, `O=C(Nc1ccc(OCC(=O)N2CCOCC2)cc1)c1cc(F)c(F)cc1Cl` is higher in inhibition: 1.86% for the first, 3.93% for the second.

First: [O-][n+]1ccc(OCc2ccccc2)cc1
Second: COC(=O)c1ccc(S(=O)(=O)NCc2ccccc2)n1C
The inhibition of the first is higher: -2.54% for the first, -3.7% for the second.

Compared with `CCC(C)c1ccccc1N1CC(C(=O)N2CCN(S(=O)(=O)c3ccc(F)cc3)CC2)CC1=O` (stereo not given), `COc1cccc(COC(=O)C2CCN(S(=O)(=O)c3ccc(Cl)cc3)CC2)c1OC` is higher in inhibition: 1.46% for the first, 3.92% for the second.

Going from `NC1=NC(c2ccc([N+](=O)[O-])cc2)N(c2ccc(F)cc2)C(N)=N1` (stereo not given) to `Cc1occc1C(=O)N/N=C/c1ccc(-c2cccc([N+](=O)[O-])c2)o1`, the inhibition falls from 1.29% to -1.61%.

First: CN(C)N1C(N)=C(C#N)C(c2ccc(Br)cc2)C2=C1CCCC2=O (stereo not given)
Second: N#CC1=C(N)N(c2ccccc2)C2=C(C(=O)CCC2)C1c1ccccc1 (stereo not given)
The inhibition of the first is higher: -0.393% for the first, -1.9% for the second.

Compared with `O=C(CCCCO)c1ccc(O)c(Cl)c1`, `O=C(CCCN=C1NS(=O)(=O)c2ccccc21)OCC(=O)c1ccc(F)c(F)c1` is higher in inhibition: -9.87% for the first, 3.32% for the second.

First: Cc1ccc(-c2csc(NCCc3nc4cc(Cl)c(Cl)cc4n3CCOCCO)n2)cc1
Second: O=C1CN(C(=O)COc2c(Cl)cccc2Cl)c2ccccc2N1
The inhibition of the first is higher: 3.23% for the first, 0.217% for the second.

First: CCOC(=O)CCCN1CC(O)=C(c2nc3ccccc3s2)C1=N
Second: CCOC(=O)N1CCN(CC(=O)Nc2cc(C)nn2-c2nc3ccccc3s2)CC1
The inhibition of the first is lower: -2.49% for the first, -2.13% for the second.

First: COc1ccccc1C(=O)NCCC(=O)NCC(c1ccco1)N1CCCCC1 (stereo not given)
Second: COc1ccc(C(CNC(=O)c2cccc(S(=O)(=O)Nc3ccccc3Cl)c2)N2CCOCC2)cc1 (stereo not given)
The inhibition of the first is lower: 2.56% for the first, 10.7% for the second.

First: COc1ccc(CCC(=O)c2ccc(OC)cc2)cc1
Second: COc1ccc(C(=O)C[n+]2ccc(C)cc2)cc1
The inhibition of the first is lower: 0.925% for the first, 6.13% for the second.

First: COC(=O)c1c(-c2ccsc2)oc2ccc(-c3cc(OC)c(OC)c(OC)c3)cc12
Second: COc1cc(-c2nnc(NC(=O)C3=COCCO3)o2)cc(OC)c1OC
The inhibition of the first is lower: -4.62% for the first, -0.69% for the second.

Compared with `Cc1ccc(-n2c(O)c(C=Nc3ccc(S(=O)(=O)Nc4ncccn4)cc3)c3ccccc3c2=O)cc1C`, `CCOc1ccc(-n2c(O)c(/C=N/c3ccnn3Cc3ccncc3)c3ccccc3c2=O)cc1` is higher in inhibition: -1.55% for the first, 0.299% for the second.

First: O=C(CSC(=S)N1CCOCC1)c1ccccc1
Second: CC(=O)c1ccc(NC(=O)CSC(=S)N2CCCC2)cc1
The inhibition of the first is higher: 0.663% for the first, -0.968% for the second.

Compared with `Cc1cc(C)c(S(=O)(=O)N2CCCC2CNC(=O)c2ccc3c(c2)OCO3)c(C)c1` (stereo not given), `CCC1(c2ccccc2)NC(=O)N(CC(=O)c2ccc3c(c2)OCO3)C1=O` (stereo not given) is lower in inhibition: 4.9% for the first, 1.92% for the second.

Going from `COC(=O)C1=C(C)OC(N)=C(C#N)C1c1cc(OC)ccc1OC` (stereo not given) to `COc1cc(C2C(C#N)=C(N)Oc3n[nH]c(-c4ccccn4)c32)cc(OC)c1OC` (stereo not given), the inhibition rises from -2.56% to -0.727%.

First: CCOC(=O)c1cc2occc2n1CC(=O)N1CCN(C(=O)c2ccco2)CC1
Second: CCC(C(=O)N1CCOCC1)n1c(C(=O)OC)cc2occc21 (stereo not given)
The inhibition of the first is higher: -1.58% for the first, -3.41% for the second.

Compared with `COc1ccc(OC)c(S(=O)(=O)N2CCCC(C(=O)N3CCC(C(N)=O)CC3)C2)c1` (stereo not given), `COc1ccc(S(=O)(=O)N2CCCCC2)cc1NC(=O)c1cc([N+](=O)[O-])ccc1N1CCOCC1` is higher in inhibition: 6.32% for the first, 8.1% for the second.

First: O=C(O)c1ccccc1CSc1nc2ccccc2s1
Second: CCn1c2ccccc2c2cc(NC(=O)COC(=O)c3ccccc3Br)ccc21
The inhibition of the first is lower: -3.5% for the first, -2.01% for the second.

Compared with `C/C=C/c1ccc(OCC(=O)OCC(=O)Nc2c(C)nn(-c3ccccc3)c2C)c(OC)c1`, `CCn1c2ccccc2c2cc(NC(=O)C/C(C)=N/NC(=O)c3ccccc3N)ccc21` is lower in inhibition: 1.88% for the first, -6.36% for the second.

Going from `COC(=O)C1=C(C)N(C)C(=S)NC1c1ccccc1` (stereo not given) to `COCCN1C(=O)N[C@@H](CCc2ccccc2)[C@H](C(C)=O)[C@H]1C`, the inhibition falls from 4.45% to -2.31%.

Compared with `O=C1CC2(CCCC2)Oc2ccc(Cl)cc21`, `CCN1C(=O)[C@@H]2[C@@H](c3ccc(-c4cccc(Cl)c4)cc3)N3CCC[C@@]3(C(=O)OC)[C@@H]2C1=O` is higher in inhibition: -0.936% for the first, 0.656% for the second.

Compared with `CCOc1ccc(N2CC(C(=O)NCc3ccccn3)CC2=O)cc1` (stereo not given), `CC(OC(=O)c1ccc(-n2cnnn2)cc1)C(=O)NCc1ccccc1` (stereo not given) is higher in inhibition: -1.93% for the first, 3.57% for the second.

Going from `CCN(CC)CCn1c(N)c(S(=O)(=O)c2ccccc2)c2nc3ccccc3nc21` to `CC1CN(c2cc(=O)n(Cc3ccc(F)cc3)c(=O)[nH]2)CC(C)O1` (stereo not given), the inhibition rises from 0.032% to 8.41%.

`CC1CN(C(=S)Nc2ccc(Br)cc2Cl)CC(C)O1` (stereo not given) was tested, and the inhibition was -3.05%.

With `CCN(CC)CCN1C(=O)C(=O)/C(=C(/O)c2ccc(OC)c(OC)c2)C1c1ccccn1` (stereo not given) the inhibition was 33.8% (active).
`O=C1C(=O)N(CCN2CCOCC2)C(c2ccccn2)/C1=C(/O)c1ccc(Cl)cc1` (stereo not given) was tested, and the inhibition was 20.4% (active).
For `O=C(Nc1cnccn1)c1cccnc1`, the inhibition was 15.8% (active).
`CCN1CCc2nc(NC(=O)c3cc(F)c(F)cc3Cl)sc2C1` was tested, and the inhibition was 19.6% (active).
With `CSc1sc(C)cc1C1C(C#N)=C(N)N(c2cccnc2)C2=C1C(=O)CCC2` (stereo not given) the inhibition was 18.2% (active).
In the case of `CCOC(=O)c1oc2c(CN3CCN(CCO)CC3)c(O)c(CC)cc2c(=O)c1-c1nc2ccccc2s1`, the inhibition is reported as 16.5% (active).
With `COc1ccc(C(=O)C[n+]2ccc(N)c(C)c2C)cc1` the inhibition was 26.2% (active).
In the case of `CCOc1ccc(N=Cc2c(O)n(-c3cccc(C)n3)c(=O)c3ccccc23)cc1`, the inhibition is reported as 22.9% (active).
In the case of `O=C(CSC(=S)N1CCCCC1)c1c(F)cccc1F`, the inhibition is reported as 18.8% (active).
In the case of `COc1ccc(C2C(C#N)=C(N)Oc3cc(N)ccc32)cc1OC` (stereo not given), the inhibition is reported as 70.8% (active).
For `CCOC(=O)c1cc2c(ccn2C)n1CC(=O)N1CCC(C)CC1`, the inhibition was 24.7% (active).
For `COC(=O)c1cc2c(ccn2C)n1C`, the inhibition was 21.8% (active).
In the case of `COCCN1C2=C(COC(C)(C)C2)C(=S)NC1c1ccccc1` (stereo not given), the inhibition is reported as 18.1% (active).
For `CCCC(C)c1nnc(NC(=O)C2CC(=O)N(c3ccc(OCC)cc3)C2)s1` (stereo not given), the inhibition was 18.4% (active).
In the case of `CCC(=O)Nc1c(S(=O)(=O)c2ccccc2)c2nc3ccccc3nc2n1Cc1ccccc1`, the inhibition is reported as 22.2% (active).
In the case of `CCn1c2ccccc2c2cc(NC(=O)CNC)ccc21`, the inhibition is reported as 18.8% (active).
`CC1CN(c2cc(=O)n(-c3cccc(Br)c3)c(=O)[nH]2)CC(C)O1` (stereo not given) was tested, and the inhibition was 39.6% (active).
